tested on: PPARa:RXRa (NR concentration 270 nM, RXRa partner concentration 90 nM); test: PBM binding z-score (relative to random genomic background probes); higher = stronger binding; sequences stand for … in GC…GCGATTGACAGCGTAGAATGAAGG
Outline: (§1)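 Ligand-free nuclear receptor dimers were bound for 1 h to custom Agilent 4×180K protein-binding microarrays. Detection used antibodies against each partner (one per run). Binding z-scores rest on regression-normalized fluorescence, with random background probes as the reference.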

| Sequence | PBM binding z-score |
| --- | --- |
| ATCTCTAGGTAACAAGTTCAGTGAAAGAGAGGAC | 1.82 |
| CGTCCAAGGTCAAACGTCAGTGAAGAGATGACGG | 6.06 |
| AGTCACAGTTCAGGACGAGGTAACGTAAAGCACG | 1.35 |
| ACAGACAGGTGAGTGAAGGTAGCTCAGCTGGACG | -0.372 |
| TTACCAAGGTGAAAGGTCGTTGGTGCACGCCTTG | 5.54 |
| GCTGCTAGGTCAACTCATGGTCAGCTAAAGCTCG | 3.73 |
| CGCACTAGGTCAAGGACAGTGAATCTCCGCACGC | 4.26 |
| CCAACTAGGTCATCCAGGACAGTGAATACATTGA | 4.41 |
| GCATATAGGTAGTACAAGGTGAAAGTCCGATTGT | 1.16 |
| GTGCCAAGGTGAATAGGTCGTTGATGAGTAGGCG | 2.12 |
| CGTCCAAGGTCAATGCTATGTCAGTGAAAGCATT | 4.99 |
| CGTCCAAGGTCTATGCTAGGTCAGTGAAAGCATT | 0.535 |
| CGAACGAGGGCATGAGTTGATAGAAAATGCCGAT | 1.58 |
| CGTCCAAGGTGAAAGGTCAGTGAAGAGATGACGG | 6.01 |
| CAAACTATGTCACAGAGGTCAAAGTCCGTGCGTA | 5.51 |
| TCTTGAAGATCAAAGGTTAAGAAAGCCGAAGCCT | 4.1 |
| TTACCAAGGTGATAGGTCGTTGATGCACGCCTTG | 2.84 |
| TCTGCTTGGTCAGTTGGTCAGCTAACGAGCTGCC | -0.161 |

tested on: PPARg:RXRa (NR concentration 180 nM, RXRa partner concentration 90 nM); test: as above
Outline: as §1

| Sequence | PBM binding z-score |
| --- | --- |
| TCATATAGGTAACCAGGTGAAAGTCCGTAAGTTA | 4.7 |
| TGAATGAGGCTATAAGATCAGGGAACGTTGCAAA | 0.387 |
| CCGACTGGGCCAAGGTTACCATAACGCACAGCCA | 1.97 |
| AGAATGAGGTTATTAAGGTCAGGGAATTGCGGTC | 3.54 |
| CCTTACGAGTCACGAGGTTATAGCACGACGAGCG | 1.22 |
| GCTATTAGTTGAAAGGGCCACCGAATGATTCTCG | 0.611 |
| GCTATTAGTTGAAAGGGCAACCGCATGATTCTCG | 2.89 |
| CCTGCTTGGTCATGGTCAGCTAATCTACAGTATG | -0.171 |
| CAAACTAGGTCACAGAGTTCAAAGTCCGTGCGTA | 9.65 |
| CGTCAAAGTTCACGGTAACGTAACAGAAAGCAGC | 6.18 |
| ATCTCTAGGTAAAGATAATTCAGTGAATGCAAAT | 0.908 |
| GGAACAAGGGCATTCGAGTTGATAGCATGGCGAT | 0.807 |
| CCTACTGGGGCATAAGGTTACCATAAGCCAGCCC | 3.73 |
| GATACAGGGTCAAGGCCAGAGCACGCGTATTGAT | 5.84 |
| CCTAGTTGGTCAAGGTCACTCACGCTATAGGTAC | 2.44 |
| TAGCCTGGGTCATTGGGCCAGTATAGTACGCATC | 3.81 |
| ATCTCTAGTTAAAAGTTCAGTGAATCCCGAGGAT | 1.4 |
| TCTGCTAGGTCAGTGGGTCAGCTAACGAGCTGCC | 5.03 |
| CCTTACGGGTCACGAGGTTTTAGCACGACGAGCG | 6.51 |
| GCTTACGGGTCAAAGGCTATAGCATGAATAGAAT | 7.81 |

| Sequence | PBM binding z-score |
| --- | --- |
| AGAATGAGGTTATTAAGTTCAGGGAATTGCGGTC | 1.55 |
| ACAGACAGGTGATGAAGGTAACTCCGGCTATCAT | 0.658 |
| ATCTCTAGGTAACAAGTTCAGTGAAAGAGAGGAC | 1.52 |
| CGTCCAAGGTCAAACGTCAGTGAAGAGATGACGG | 5.95 |
| AGTCACAGTTCAGGACGAGGTAACGTAAAGCACG | 1.15 |
| ACAGACAGGTGAGTGAAGGTAGCTCAGCTGGACG | 0.284 |
| TTACCAAGGTGAAAGGTCGTTGGTGCACGCCTTG | 8.98 |
| GCTGCTAGGTCAACTCATGGTCAGCTAAAGCTCG | 2.73 |
| CGCACTAGGTCAAGGACAGTGAATCTCCGCACGC | 6.58 |
| CCAACTAGGTCATCCAGGACAGTGAATACATTGA | 6.66 |
| GCATATAGGTAGTACAAGGTGAAAGTCCGATTGT | 0.674 |
| GTGCCAAGGTGAATAGGTCGTTGATGAGTAGGCG | 1.15 |
| CGTCCAAGGTCAATGCTATGTCAGTGAAAGCATT | 3.66 |
| CGTCCAAGGTCTATGCTAGGTCAGTGAAAGCATT | -0.39 |
| CGAACGAGGGCATGAGTTGATAGAAAATGCCGAT | 1.42 |
| CGTCCAAGGTGAAAGGTCAGTGAAGAGATGACGG | 9.57 |
| CAAACTATGTCACAGAGGTCAAAGTCCGTGCGTA | 6.2 |
| TCTTGAAGATCAAAGGTTAAGAAAGCCGAAGCCT | 4.39 |
| TTACCAAGGTGATAGGTCGTTGATGCACGCCTTG | 4.06 |
| TCTGCTTGGTCAGTTGGTCAGCTAACGAGCTGCC | -1.11 |

tested on: PPARg:RXRa 270nM:90nM, anti-RXR (NR concentration 270 nM, RXRa partner concentration 90 nM); test: as above
Outline: as §1

| Sequence | PBM binding z-score |
| --- | --- |
| TCATATAGGTAACCAGGTGAAAGTCCGTAAGTTA | 4.35 |
| TGAATGAGGCTATAAGATCAGGGAACGTTGCAAA | 0.203 |
| CCGACTGGGCCAAGGTTACCATAACGCACAGCCA | 2.37 |
| AGAATGAGGTTATTAAGGTCAGGGAATTGCGGTC | 4.22 |
| CCTTACGAGTCACGAGGTTATAGCACGACGAGCG | 0.515 |
| GCTATTAGTTGAAAGGGCCACCGAATGATTCTCG | 1.6 |
| GCTATTAGTTGAAAGGGCAACCGCATGATTCTCG | 4.29 |
| CCTGCTTGGTCATGGTCAGCTAATCTACAGTATG | -0.154 |
| CAAACTAGGTCACAGAGTTCAAAGTCCGTGCGTA | 7.78 |
| CGTCAAAGTTCACGGTAACGTAACAGAAAGCAGC | 6.59 |
| ATCTCTAGGTAAAGATAATTCAGTGAATGCAAAT | 0.48 |
| GGAACAAGGGCATTCGAGTTGATAGCATGGCGAT | 0.531 |
| CCTACTGGGGCATAAGGTTACCATAAGCCAGCCC | 4.44 |
| GATACAGGGTCAAGGCCAGAGCACGCGTATTGAT | 5.3 |
| CCTAGTTGGTCAAGGTCACTCACGCTATAGGTAC | 3.08 |
| TAGCCTGGGTCATTGGGCCAGTATAGTACGCATC | 3.62 |
| ATCTCTAGTTAAAAGTTCAGTGAATCCCGAGGAT | 3.41 |
| TCTGCTAGGTCAGTGGGTCAGCTAACGAGCTGCC | 4.53 |
| CCTTACGGGTCACGAGGTTTTAGCACGACGAGCG | 6.3 |
| GCTTACGGGTCAAAGGCTATAGCATGAATAGAAT | 6.86 |

| Sequence | PBM binding z-score |
| --- | --- |
| AGAATGAGGTTATTAAGTTCAGGGAATTGCGGTC | 2.1 |
| ACAGACAGGTGATGAAGGTAACTCCGGCTATCAT | -0.261 |
| ATCTCTAGGTAACAAGTTCAGTGAAAGAGAGGAC | 1.92 |
| CGTCCAAGGTCAAACGTCAGTGAAGAGATGACGG | 6.15 |
| AGTCACAGTTCAGGACGAGGTAACGTAAAGCACG | 0.998 |
| ACAGACAGGTGAGTGAAGGTAGCTCAGCTGGACG | 0.0552 |
| TTACCAAGGTGAAAGGTCGTTGGTGCACGCCTTG | 8.05 |
| GCTGCTAGGTCAACTCATGGTCAGCTAAAGCTCG | 3.12 |
| CGCACTAGGTCAAGGACAGTGAATCTCCGCACGC | 5.97 |
| CCAACTAGGTCATCCAGGACAGTGAATACATTGA | 5.59 |
| GCATATAGGTAGTACAAGGTGAAAGTCCGATTGT | 0.733 |
| GTGCCAAGGTGAATAGGTCGTTGATGAGTAGGCG | 1.53 |
| CGTCCAAGGTCAATGCTATGTCAGTGAAAGCATT | 4.41 |
| CGTCCAAGGTCTATGCTAGGTCAGTGAAAGCATT | -0.288 |
| CGAACGAGGGCATGAGTTGATAGAAAATGCCGAT | 1.33 |
| CGTCCAAGGTGAAAGGTCAGTGAAGAGATGACGG | 8.09 |
| CAAACTATGTCACAGAGGTCAAAGTCCGTGCGTA | 6.01 |
| TCTTGAAGATCAAAGGTTAAGAAAGCCGAAGCCT | 5.89 |
| TTACCAAGGTGATAGGTCGTTGATGCACGCCTTG | 5.47 |
| TCTGCTTGGTCAGTTGGTCAGCTAACGAGCTGCC | 0.771 |
